HCV inhibitor = blocks hepatitis C virus | Potency, µM (top dose mostly 41.8 µM), inactives show at the top dose activity change, negative = inhibition, actives largely listed as inhibitors | Huh7.5.1 HCVcc-Cre infection, luciferase reporter, 44 h | AID 651820 | 340,000 tested, 3.4% active; active = well fitted inhibition curve with a large enough effect; inconclusive = small, poorly fitted or top-dose-only effect, or another doubt; inactive = no such curve, though single readings can be large or run the other way; also: potency is read from the fitted curve at half-maximal effect; % is scaled to controls: 0 for no effect and ±100 for the full control effect
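Cells seeded at 1,000/well and cultured 4 h, then compounds added followed by HCVcc-Cre virus (~0.5 moi). After 44 h further culture, luciferase substrate was added, plates held 15 min at room temperature, and luminescence read for 15 sec.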
SARS PLP yeast = blocks SARS-CoV papain-like protease in a yeast assay. S. cerevisiae expressing SARS-CoV PLpro, growth rescue. Potency, µM (top dose mostly 32.9 µM), without a hit: top-dose activity, positive = growth rescue, actives largely listed as activators. 330,000 tested, 0.19% active; calls by dose curve; also: potency is read from the fitted curve at half-maximal effect; 0% is about no effect; nearly all actives have a fitted effect of over 55% in size
Lassa entry inh = inhibitors of Lassa virus binding or cell entry; Lassa virus pseudotype entry inhibition, cell reporter; Potency, µM (highest dose often 37.9 µM), inactives show at the highest dose activity change, negative = inhibition, most hits filed as inhibitors; 300,000 tested, 1.2% active; AID 540256; calls by dose curve; tested in HEK293 cells; also: potency is read from the fitted curve at half-maximal effect; % is scaled to controls: 0 for no effect and ±100 for the full control effect; nearly all actives have a fitted effect of over 50% in size
MARV entry inh = blocks Marburg virus binding to or entry into cells; Marburg virus pseudotyped entry inhibition, cell reporter; Potency, µM (doses to about 37.8 µM), for the others: at the highest dose activity change, negative = inhibition, usual class: inhibitors; 300,000 tested, 1.8% active; AID 540276; calls by dose curve; tested in HEK293 cells; also: potency is read from the fitted curve at half-maximal effect; % is scaled to controls: 0 for no effect and ±100 for the full control effect
FMDV inh = blocks foot and mouth disease virus | AID 1159524 | Potency, µM (top dose mostly 57.9 µM), inactives show at the top dose activity change, negative = inhibition, most hits filed as inhibitors | FMDV antiviral cell-based qHTS | 410,000 tested, 1.2% active; calls by dose curve; tested in HEK293T cells; also: read-out not given here; potency is read from the fitted curve at half-maximal effect; % is scaled to controls: 0 for no effect and ±100 for the full control effect; nearly all actives have a fitted effect of over 45% in size
HCMV antiviral = human cytomegalovirus inhibition; activity change, negative = inhibition, % at 57.5 µM; AID 1259415; 410,000 tested, 4.5% active; HFF cells, HCMV-luciferase reporter, 72 h; active compounds read low; in the data active = activity change below about -60%; inconclusive = no clear call, values can overlap the other calls; inactive = above about -39%; also: % is scaled to controls: 0 for no effect and ±100 for the full control effect
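Two-dose cell screen: HFF monolayers treated with compounds and infected with luciferase-expressing HCMV at 1 PFU/cell, 72 h at 37C, then lysed for luciferase measurement.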
* marks the source's active call; other numbers are inactive results; ? = inconclusive; / = not tested or not shown; ! = not confirmed by another sample; [ ] = another dose, or the depositor's remark. Compounds with a hit are over-represented: about 8% of the library has one in this group of screens.

SMILES	HCV inhibitor	SARS PLP yeast	Lassa entry inh	MARV entry inh	FMDV inh	HCMV antiviral
CC(C)c1ccccc1OCC(=O)Nc1ccc2[nH]ncc2c1	22.4µM*	-10.5%	?	-5.9%[46.1 µM]	-4.6%	?
Cc1cc(C)c(NC(=O)CSc2nc3ccccc3c3nc(-c4ccccc4)nn23)c(C)c1	/	/	6.3%[46.1 µM]	/	-5.0%	13.4
Cn1ccc(NC(=O)CCl)n1	?	12.8%	?	?	?	-99.0*
Cc1cc(C)c(C2=CC(=O)C[C@H](c3ccc4c(c3)OCO4)C2)c(C)c1	-13.1%	-0.1%	/	0.8%	0.0%	-61.0*
CCOC(=O)Cn1c(=O)n(Cc2ccc(C)cc2)c(=O)c2cccnc21	0.794µM*	-0.3%	/	/	-20.6%	0.0
CNC(=O)c1ccsc1NC(=O)c1ccc(S(=O)(=O)N2CCCc3ccccc32)cc1	10µM*	-29.4%	16.4µM*	?	?	-62.2*
CCN(CC)C(=O)Cn1c(=O)n(Cc2ccc(C(=O)NCCc3ccc(OC)c(OC)c3)cc2)c(=O)c2ccccc21	/	/	26.6%[46.1 µM]	?	-4.1%	17.3
N#Cc1c(-c2ccccc2)cc(-c2ccccc2)nc1SCC(=O)Nc1ccc(Cl)cc1	/	/	6.2%[46.1 µM]	8.9%[46.1 µM]	13.6%	6.0
CCCCCn1c(=O)[nH]c2cc(C(=O)N3CCN(c4cccc(C)c4)C(C)C3)ccc2c1=O (stereo not given)	/	/	?	?	15.8µM*	-28.3
CN1C2CCC1/C(=C/c1cccn1C)C(=O)/C2=C\c1cccn1C	?	4.8%	-28.6%	?	?	?
COc1ccc(CNC(=O)CCC2N=C3c4ccccc4N=C(SCc4cccc(F)c4)N3C2=O)cc1 (stereo not given)	/	/	?	/	-5.7%	64.9
O=C(O)CSCC(=O)N1N=C2/C(=C/c3ccccc3)CCCC2C1c1ccccc1 (stereo not given)	6.7%	1.5%	-3.3%	-13.0%[46.1 µM]	-19.3%	15.9
Cc1cc(Cl)c2oc(C(=O)NCCN3CCCCC3CO)c(C)c2c1 (stereo not given)	/	3.7%	-2.3%	-7.8%	21.2%	63.6
CCc1cc(C(=O)OC)c(NC(=O)CC2SC(=NC)N(C)C2=O)s1 (stereo not given)	15.8µM*	0.7%	13.1%[46.1 µM]	-9.6%[46.1 µM]	5.0%	10.1
CCC(C)NCCOCCOc1ccc(Cl)cc1Br (stereo not given)	35.5µM*	-6.9%	?	?	-10.1%	-22.5
Cc1ccc(NC(=O)C2CC(O)CN2C(=O)Oc2ccccc2)c(C)c1 (stereo not given)	-3.3%	-0.3%	7.8%	4.9%[46.1 µM]	8.3%	25.7
C[C@@H]1[C@H]2[C@@H]3CC[C@@H](C3)[C@H]2CN[C@H]1c1cn(Cc2ccccc2)c2ccccc12	22.4µM*	-0.6%	/	/	0.0%	-4.6
CCn1c2ccccc2c2cc(NS(=O)(=O)c3ccc(C)cc3)ccc21	?	-8.2%	?	?	12.0%	-60.5*
COc1ccc(Cn2c(-c3ccc(OC)cc3)n[nH]c2=S)cc1	2.9%	6.6%	?	-0.4%[46.1 µM]	-19.3%	15.9
Cc1cc(C)cc(N(CCC(=O)Nc2nnc(C3CC3)s2)S(=O)(=O)c2ccc(Cl)cc2)c1	?	2.2%	-16.5%	?	0.0%	-61.4*
Oc1cccc(C(O)CNCc2ccc(-c3ccccc3)cc2)c1 (stereo not given)	?	-0.9%	?	?	-6.2%	-61.9*
CC(C)C(N)C(=O)O (stereo not given)	/	/	/	/	-10.2%	/
CC1(C(=O)Nc2cnc3ccccc3c2)CCN1Cc1ccccc1Cl (stereo not given)	/	/	/	/	0.0%	-76.5*
COc1ccc(C2C(Oc3ccccc3)C(=O)N2c2ccc(C)c(C)c2)cc1OC (stereo not given)	11.2µM*	/	?	?	-5.2%	-4.4
CCn1cc(CCC(=O)NCc2ccccc2OC)c2ccccc21	10µM*	-1.5%	2.2%[46.1 µM]	/	6.9%	3.0
SMILES	HCV inhibitor	SARS PLP yeast	Lassa entry inh	MARV entry inh	FMDV inh	HCMV antiviral
C=CCN1c2ccccc2[C@]23CCC(=O)N(Cc4ccco4)C2=NC(C(=O)OC)=C(C(=O)OC)[C@H]13	/	/	/	-1.4%[14.2 µM]	/	/
COC(=O)c1cc2sccc2n1Cc1nc(-c2cccc(Cl)c2)oc1C	1.2%	-2.5%	/	1.0%[46.1 µM]	?	-64.7*!
CSc1ccc(Cc2ccc(Cl)cc2Cl)nn1	-14.0%	-6.6%	3.9%	?	30.3%	-32.8
Cc1cc(C)nc(N/N=C/C2=C(N3CCOCC3)C(=C/c3ccccc3)/CC2)n1	?	-20.8%	?	?	28.2µM*	?
Cc1cc(N2CCCC2)c(F)cc1/C=C\[N+](=O)[O-]	5.2%	10.8%	?	-11.0%[46.1 µM]	22.4µM*	-4.4
CCCc1cc(C(=O)Nc2ccc(C(=O)c3ccc(C)cc3)cc2)n(C)n1	10µM*	-4.3%	?	?	-29.4%	-24.2
O=C(NCCN1C(=O)S/C(=C/c2cccnc2)C1=O)c1cccs1	1.7%	-2.1%	/	/	-6.6%	-14.7
Oc1cccc(/C=C/c2ccc3cccc(O)c3n2)c1	?	-7.6%	?	?	-50.7%	45.2
O=C1CC(N2CCN(c3ccc(O)cc3)CC2)C(=O)N1Cc1cccs1 (stereo not given)	1.7%	-30.3%	?	-0.3%	-22.1%	-19.9
COc1cc(OC)cc(C(=O)N2CCCC(n3cc(C(=O)NCC(C)C)nn3)C2)c1 (stereo not given)	/	/	/	/	10.8%	/
C#CCCCON=C1C[C@@H](O)[C@H](O)[C@H]2[C@@H]3C(=O)N(c4ccc(F)cc4F)C(=O)[C@@H]3CC[C@@H]12	/	/	/	-8.0%[14.2 µM]	/	/
CC(C)(Oc1ccc(Cl)cc1)C(=O)NCCN1C(=O)S/C(=C/c2cccnc2)C1=O	11.9%	-18.5%	-15.4%	-41.3%	?	?
O=C(Nc1cc(F)ccc1F)C1COc2ccccc2C1 (stereo not given)	/	/	3.5%[46.1 µM]	/	20.2%	11.9
CCn1ccc2cc(S(=O)(=O)N3CCCN(C(=O)NCC(=O)OC)CC3)ccc21	/	/	4.0%[46.1 µM]	/	-1.2%	16.9
CC1=C(c2ccc(C(C)C)cc2)S(=O)(=O)NC1=NCc1ccccc1Br	/	/	-2.4%[46.1 µM]	?	22.8%	-2.2
Cc1c(Cl)cccc1-c1ccc(C(=O)Nc2ccc3oc(-c4cccnc4)nc3c2)o1	/	/	20.9%[46.1 µM]	/	?	?
CCOC(=O)c1c(C)nc2c(c1-c1ccccc1)C(=O)c1ccccc1-2	?	-28.3%	?	?	6.6%	-101.0*

Bioassay records (PubChem)
